In the library only some 1.2% were active in any assay of this set; here they are far more common.
SRC1 inh: SRC1 coactivator transcriptional activity inhibitors, primary screen, cell-based, luminescence; HEK293 GAL4-SRC1 luciferase reporter; 360,000 compounds, 0.12% hits; inhibition, % at 3.6 µM; AID 588354, 2011;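 active = inhibition above the campaign mean plus 3 SD, with each screening campaign given its own cutoff, cut at about 60% in these data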;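 also: 0% = DMSO treated cells and 100% = gossypol at 36 µM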
SRC2 inh: inhibition of GAL4-SRC2 driven luciferase reporter, primary screen, SRC2 inhibitor project, cell-based, luminescence | HEK293 GAL4-SRC2 luciferase reporter | inhibition, % at 9 µM | 370,000 compounds, 0.17% hits;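 active = inhibition above the mean inhibition of all tested compounds plus 3 SD, set per campaign, cut at about 52% in these data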;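 also: 0% = DMSO treated cells and 100% = cells given Gossypol at 36 µM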
NR5A2 inv ag: LRH-1 (NR5A2) inverse agonists, primary screen, cell-based, luminescence, HEK293T, StAR-luciferase reporter. Nuclear receptor subfamily 5 group A member 2 (Homo sapiens), O00482. LRH-1 transfected, 24 h. inhibition, % at 3.6 µM. 360,000 compounds, 0.13% hits. AID 602396, 2012;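 active = inhibition above the mean inhibition of all tested compounds plus 3 SD, cut at about 73% in these data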;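 also: 0% = DMSO wells and 100% = reporter-only cells lacking LRH-1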
SRC3 inh: SRC3 coactivator transcriptional activity inhibitors, primary screen, cell-based, luminescence. Nuclear receptor coactivator 3 (Homo sapiens), Q9Y6Q9. HEK293 GAL4-SRC3 luciferase reporter. inhibition, % at 3.6 µM. 360,000 compounds, 0.17% hits;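 active = inhibition above a per-campaign cutoff, the mean of all compounds plus 3 SD, cut at about 60% in these data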;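 also: 0% = DMSO-treated cells and 100% = gossypol-treated cells at 36 µM; higher means less SRC3-driven luciferase light from the GAL4 reporter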
Gli-Sufu antag: Gli-Sufu pathway antagonists, primary screen, luciferase luminescence, Sufu-KO-LIGHT cells, uHTS. inhibition, % at 5 µM. AID 588413, 2011. Sufu-KO-LIGHT fibroblasts, Gli luciferase reporter luminescence. 340,000 compounds, 0.74% hits;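 active = inhibition above about 55%, limit read from the data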;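 also: 0% = DMSO-treated cells and 100% = wells with medium but no cells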
NR2F2 inh: NR2F2 transcriptional activity inhibitors, primary screen, cell-based, luciferase reporter, HEK293T, luminescence. inhibition, % at 8.6 µM. COUP transcription factor 2 (Homo sapiens), P24468. 370,000 compounds, 0.7% hits. HEK293T NGFI-A luciferase reporter. AID 686940, 2013;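 active = inhibition above a per-plate cutoff, mean inhibition of test wells between control levels plus 3 SD, cut at about 38% in these data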;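 also: cells cotransfected with COUP-TFII expression vector driving the NGFI-A reporter; 0% = median of COUP-TF2 test wells and 100% = reporter-only cells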
Gli-Sufu confirm: Gli-SUFU pathway antagonists, confirmation, single concentration, luciferase luminescence, Sufu-KO-LIGHT cells; inhibition, % at 5 µM; shares compounds with Gli-Sufu antag; 2,500 compounds, 40% hits; Gli luciferase reporter; AID 602428, 2012;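 active = mean inhibition at 5 µM reaching about 45%, limit read from the data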;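 also: plate controls were DMSO-treated cells for no effect and wells lacking cells for full effect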
SufuKO cytotox: cytotoxicity in Sufu-KO-LIGHT cells, confirmation, cytotoxicity control for Gli-SUFU antagonist project, cell-based, ATP luminescence, single concentration | shares compounds with Gli-Sufu antag | cytotoxicity, % at 5 µM | 2,500 compounds, 32% hits;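 active = mean cytotoxicity at 5 µM above about 25%, limit read from the data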;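 also: cells exposed to compound overnight for roughly 16 to 18 hours; plate controls were DMSO wells with cells for no effect and medium without cells for full effect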
Wnt3a counter: Wnt3a reporter signal inhibition, confirmation, counter-screen for Gli-SUFU antagonist project, Wnt-LIGHT cells, luminescence, single concentration; shares compounds with Gli-Sufu antag; Wnt3a-driven luciferase reporter; inhibition, % at 6.25 µM; 2,500 compounds, 20% hits; AID 651995, 2013;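 active = mean inhibition above about 25%, limit read from the data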
Starred values were filed as active, the others as inactive; x = no result given.

SMILES	SRC1 inh	SRC2 inh	NR5A2 inv ag	SRC3 inh	Gli-Sufu antag	NR2F2 inh	Gli-Sufu confirm	SufuKO cytotox	Wnt3a counter
O=S(=O)(NCc1cn2ccccc2n1)c1cc(F)ccc1F	10	18	-21	13	62*	1	26	8	-14
O=C(c1ccccc1)N1CCN(CCc2ccccc2)CC1	11	-16	8	-44	3	2	x	x	x
C=CCN1[C@@H](CC(C)C)COc2cccc(F)c2S1(=O)=O	x	1	x	x	x	-14	x	x	x
Cn1c(O)c(N=NC(=S)Nc2ccccc2F)c2cc(S(=O)(=O)N3CCOCC3)ccc21	3	2	-2	4	38	4	x	x	x
Cc1cc(C)n2c(=O)c3ccc(Cl)cc3nc2c1C#N	-2	19	-7	-15	-7	-7	x	x	x
CN(C)C1=NC[C@H](Cc2ccccc2)N1CCCC1CCCC1	21	19	11	20	56*	13	44	31*	13
Cc1cc(C)n(-c2ccc(C(=O)Nc3ccc(S(=O)(=O)N(C)C)cc3)cc2)n1	18	-11	19	31	4	32	x	x	x
COc1ccccc1NC(=O)CN(c1ccccc1)S(=O)(=O)c1ccccc1	26	-3	12	5	53	-8	25	3	-10
CCn1nnc(NC(=O)C(c2ccccc2)c2ccccc2)n1	3	-10	16	-8	59*	-11	19	13	-7
O=C(Cc1cccs1)Nc1cccc(-c2nc3ccccc3o2)c1	-19	7	-2	-4	99*	3	20	14	-6
Cc1nc(N2CCN(c3ccccn3)CC2)c2c(C)c(C(=O)Nc3c(C)cc(Br)cc3C)sc2n1	-22	-5	3	-11	1	-4	x	x	x
CC(=O)OCCC(CC(C)C)NC(=O)[C@H](CC(C)C)NC(=O)OCc1ccccc1 (stereo partly drawn)	x	x	x	x	x	-10	x	x	x
N#Cc1ccc(-c2cccnc2)nc1SCC(=O)Nc1sc2c(c1C#N)CCC2	-4	x	-11	-11	13	x	x	x	x
C/C(=N\NC(=O)c1nnn(-c2nonc2N)c1C(C)C)c1ccc2ccccc2c1	17	-4	13	14	60*	1	11	28*	20
O=C(NCC1(c2ccccc2)CCCC1)C(=O)NCC1(c2ccccc2)CCCC1	6	-9	-8	-1	20	-2	x	x	x
COc1cnc(SCC(=O)O)[nH]c1=O	0	5	-8	-6	62*	-8	14	7	12
CN(C)C(=O)CCc1ccc2c3c([nH]c2c1)[C@]1(C)[C@@H](C(=O)N2CCCCC2)C[C@H](CC(=O)NC(C)(C)C)C(=O)N1CC3	4	-1	11	-12	2	-18	x	x	x
C(#Cc1ccccc1)C[N+]1(CC#Cc2cccc3ccccc23)CCCC1	5	-3	15	23	82*	31	83*	19	4
O=C(CNC(=O)Cc1ccccc1)NCC(=O)OCc1ccccc1	5	-30	15	2	99*	5	10	16	-11
COC(=O)c1cc(-c2cccc(C(C)C)c2)c(=O)n2c1CCC2	x	-13	x	x	x	11	x	x	x
O=C(NCc1ccc(Cl)cc1Cl)C1CCN(S(=O)(=O)c2ccc3c(c2)OCCCO3)CC1	-1	-2	12	9	63*	12	-1	-6	-47
COCCN(Cc1cc2cc(C)cc(C)c2nc1Cl)C(=O)Nc1ccccc1	-1	-1	-20	-17	-4	-7	x	x	x
CC(=O)c1ccc(NC(=S)N2CCN(C(=S)Nc3ccc(C(C)=O)cc3)C(C)C2)cc1 (stereo not drawn)	-1	9	7	4	58*	-5	9	31*	-10
CCc1ccccc1NC(=S)N=Nc1c(O)n(C)c2ccc(S(=O)(=O)N3CCOCC3)cc12	0	2	-8	-11	66*	8	48*	19	-25
COc1ccc(-c2[nH]ncc2-c2ccc(Cl)cc2)c(O)c1	5	2	5	-10	0	9	x	x	x
SMILES	SRC1 inh	SRC2 inh	NR5A2 inv ag	SRC3 inh	Gli-Sufu antag	NR2F2 inh	Gli-Sufu confirm	SufuKO cytotox	Wnt3a counter
CN(C)S(=O)(=O)c1ccc(S(=O)(=O)N2CCCC(C(=O)NC3CCCC3)C2)cc1 (stereo not drawn)	-8	13	-12	-3	70*	6	28	33*	3
Cc1ccc(-n2c(C)cc(C3=NNC(=NC4CC4)SC3)c2C)cc1C	-105	-63	-115	-160	60*	22	67*	29*	71*
COc1cccc(/C=N\NC(=O)c2ccc(Cn3cc(Br)c([N+](=O)[O-])n3)o2)c1O	36	5	42	60	56*	-3	50*	13	47*
CCOc1ccc(S(=O)(=O)NCc2ccccn2)cc1	-5	20	1	-4	-3	4	x	x	x
COc1ccc(CNC(=O)C2CCN(S(=O)(=O)N3CCC4(CC3)OCCO4)CC2)c(OC)c1	-6	7	3	11	99*	13	3	-12	-23
CCOc1ccc(N(CC(=O)Nc2ccccc2OC)S(=O)(=O)c2ccccc2)cc1	-1	15	16	2	54	-32	47*	60*	-30
C/C(=N/NC(=O)c1nnn(-c2nonc2N)c1-c1ccccc1)c1ccc2c(c1)OCO2	3	-37	3	-8	51	-2	24	2	4
CCCCNC(=O)O[C@H]1CC[C@@]23CCCN2C(=O)CCC[C@H]3[C@H]1C	x	x	x	x	x	11	x	x	x
CCOc1cccc(-c2c(C(=O)N/N=C(\C)c3ccccn3)nnn2-c2nonc2N)c1	21	12	-22	8	75*	1	86*	51*	88*
CCN(CC)S(=O)(=O)c1ccc(S(=O)(=O)Nc2c(C)nn(C)c2C)cc1	5	25	27	20	65*	37	54*	18	25*
